This is an account of results in PubChem BioAssay AID1626 (SRMLSC, 2009).

Out of some 220,000 compounds screened, about 2,000 (0.91%) were called active. About 2% were inconclusive and are not listed. Rule as the data show it: inconclusive = inhibition above about 80% without an active follow-up result; inactive = below that; test concentration not stated here. Only a sample is shown. Measured potencies and affinities stand elsewhere.

A short description of this assay: M. tuberculosis H37Rv growth inhibitors, H37Rv strain (AID 1626).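 Also: bacteria incubated seven days before Alamar blue readout; 0% = bacteria only wells and 100% = bacteria with antibiotic wells.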 The following applies: stronger effect = higher value, concentration not given here.
By inhibition is commonly meant the change of the read-out against control, counted positive when it falls. On to `CC1=CC(=O)N(c2cccc(C(F)(F)F)c2)C1c1ccc(Cl)cc1` (stereo unspecified), for which the inhibition was 5.08% (inactive). Turning to `Cc1nc([N+](=O)[O-])c(Br)n1Cc1ccccc1`, the inhibition was 28.8% (inactive). As for `Cc1nc([N+](=O)[O-])c(Br)n1CC(=O)c1ccccc1`, the inhibition is 37% (inactive). The result for `Cc1nc([N+](=O)[O-])c(Br)n1CC(=O)c1ccc(F)cc1` reads 52.5% (inactive). Consider `Cc1nc([N+](=O)[O-])c(Br)n1CC(=O)c1ccc(Br)cc1`, for which the inhibition was 18.9% (inactive). In the case of `CCN(c1ccccc1)S(=O)(=O)c1ccc(Cl)c(NC(=O)CSc2nncs2)c1` it was 6.07% (inactive); in that of `CCCCCCCCc1nc(SCC(C)=O)n[nH]1`, 8.52% (inactive).

On to `O=C(CS(=O)(=O)c1cccc(Cl)c1)Nc1ccccc1Cl`, for which the inhibition is -9.41% (inactive). In the case of `CC(C)(C)c1cnnn1-c1ccc(/C=N/Nc2ccc([N+](=O)[O-])cc2)cc1` it was -0.06% (inactive); in that of `O=C(NCCN1CCN(c2ccccc2)CC1)c1cccn2c(=O)c3cc(Cl)ccc3nc12`, 8.3% (inactive); in that of `Cc1ccc(O)c(N=Cc2sc3ccccc3c2Cl)c1`, 11.1% (inactive). Consider `O=[N+]([O-])c1ccc(O)c(N=Cc2sc3ccccc3c2O)c1`, for which the inhibition is 5.55% (inactive).

As for `CCCc1ccc(NS(=O)(=O)c2c(C)oc(C)c2C(=O)OC)cc1`, the inhibition was 3.72% (inactive). `CN1CCN(C(=S)c2cn(Cc3cccc(F)c3)c3ccccc23)CC1`: the inhibition is 2.92% (inactive).

In the case of `COc1ccc(C)cc1S(=O)(=O)N1CCN(c2cccc(C(F)(F)F)c2)CC1`, the inhibition was -1.59% (inactive). In the case of `CC1/C(=N/O)CC(c2ccccc2)N(C)C1c1ccccc1` (stereo unspecified) it was -3.61% (inactive). In the case of `CCC1C(c2ccccc2)N(C)C(c2ccccc2)CC1(O)c1ccccc1` (stereo unspecified) it was 51.8% (inactive). Turning to `O=C(Nc1ccc(O)cc1C(=O)O)c1cccc(Br)c1`, the inhibition is 0.45% (inactive). In the case of `COc1cnc(-c2ccccn2)nc1Oc1ccccc1Cl` it was -2.44% (inactive); in that of `COc1cnc(-c2ccccn2)nc1Oc1ccc(Cl)cc1`, 71.9% (inactive). The result for `Fc1ccc(Oc2ncccn2)c(F)c1` reads 0.19% (inactive); that for `Nc1cccnc1Oc1ccc(F)cc1F`, -4.1% (inactive); that for `C#CCOCCOCCOCCNc1nc(N2CCN(C(=O)[C@H](CCC(=O)O)n3cc(C(N)[C@H](C)CC)nn3)CC2)nc(N2CCN(C(=O)[C@H](Cc3ccc(O)cc3)n3cc(C(N)[C@H](C)CC)nn3)CC2)n1` (stereo partly specified), 0.56% (inactive). The result for `Cc1cccc(NC2=C/C(=N/S(=O)(=O)c3cccs3)c3ccccc3C2=O)c1` reads 1.87% (inactive); that for `Cc1ccccc1NC1=C/C(=N\S(=O)(=O)c2cccs2)c2ccccc2C1=O`, 61.1% (inactive). As for `Cc1ccc(NC2=C/C(=N/S(=O)(=O)c3cccs3)c3ccccc3C2=O)cc1C`, the inhibition was 0.28% (inactive). The result for `O=C1C(Nc2ccccc2)=C/C(=N/S(=O)(=O)c2cccs2)c2ccccc21` reads 76.6% (inactive); that for `CC(=O)Nc1ccc(S(=O)(=O)NC(C)C(=O)NCCc2ccc(F)cc2)cc1` (stereo unspecified), 1.81% (inactive). The result for `O=C(COCC(=O)NCc1ccccc1)NCc1ccccc1` reads -4.59% (inactive); that for `CCN(CC)S(=O)(=O)c1cc(F)ccc1OC`, -2.44% (inactive); that for `CCn1nnc2c(=O)oc3ccccc3c21`, 13.4% (inactive). As to `CC(C)n1nnc2c(=O)oc3ccccc3c21`, the inhibition was 11.1% (inactive). In the case of `COc1cc2c(cc1OC)C(c1cc([N+](=O)[O-])ccc1O)NCC2` (stereo unspecified) it was -9.49% (inactive).

With `CC(=O)c1cccc(NC(=O)N2CCc3ccccc3C2)c1`, the inhibition was -10.8% (inactive). On to `COCCOC(=O)C1=C(N)OC2=C(C(=O)CC(C)(C)C2)C1c1ccncc1` (stereo unspecified), for which the inhibition was -0.69% (inactive). The result for `Cc1ccc(N2C(=O)NC(=O)/C(=C/c3ccc(OC(=O)c4cccs4)cc3)C2=O)cc1` reads 4.29% (inactive). In the case of `O=C1NN(c2ccc(Cl)c(Cl)c2)C(=O)/C1=C/c1cccc(OC(=O)c2cccs2)c1` it was 34.2% (inactive); in that of `COc1c(Cl)cc(Cl)cc1C(=O)Nc1ccccc1N1CCN(C(C)=O)CC1`, 1.59% (inactive).

For the molecule `CCOC(=O)c1[nH]cnc1C(=O)Nc1ccccc1OC`, the inhibition is -3.28% (inactive).

For `O=C(Cn1nnc(-c2ccc(Cl)cc2)n1)NCC1CCCCC1`, the inhibition was 3.64% (inactive). As to `CCC1CCCCN1CC(=O)Nc1cc(OC)c(OC)cc1C#N` (stereo unspecified), the inhibition is -5.44% (inactive). In the case of `O=C(CC1SCCNC1=O)Nc1cccc([N+](=O)[O-])c1` (stereo unspecified) it was -1.32% (inactive); in that of `Oc1ccc(Br)cc1C=Nc1ccc(Cl)cc1`, 3.2% (inactive); in that of `Oc1ccc(Cl)cc1C=Nc1ccc(Br)cc1`, -2.18% (inactive).

Take `COCC(C)NC(=O)c1oc2c(c1C)C1(CCC2)SCCS1` (stereo unspecified): the inhibition is 5.96% (inactive).

For the molecule `Cc1cc(N2CCCC2)nc(N2C3CCC2CC(O)(c2ccc(F)cc2)C3)n1` (stereo unspecified), the inhibition was 0.78% (inactive). Regarding `Cc1cc(N2CCN(c3ccc(F)cc3)CC2)nc(-c2ccccc2)n1`, the inhibition was 4.82% (inactive). For the molecule `COc1ccc(NC(=O)C2CCN(c3cc(C)nc(-c4ccccc4)n3)CC2)cc1`, the inhibition was 11.4% (inactive). In the case of `COc1ccc(C2(O)CC3CCC(C2)N3c2nc(C)cc(C)c2C#N)cc1` (stereo unspecified) it was -5.82% (inactive). On to `O=C(Cc1c(O)c2ccccc2[nH]c1=O)NCc1ccc(F)cc1`, for which the inhibition is -5.49% (inactive). On to `CCn1ccnc1CNC(=O)CC1C(=O)NCCN1CC(c1ccccc1)c1ccccc1` (stereo unspecified), for which the inhibition was 4.83% (inactive). The result for `CCN(Cc1ccccc1)C(=O)COC(=O)Cn1cnc2ccccc21` reads 3.35% (inactive); that for `OC(Cn1ccnc1)c1ccc(Cl)cc1Cl` (stereo unspecified), -10.3% (inactive). The result for `Clc1ccc(OCCn2ccnc2)c(Cl)c1` reads -5.05% (inactive); that for `S=C(NCCCn1ccnc1)Nc1ccc(Cl)cc1Cl`, 5.11% (inactive); that for `Clc1ccc(OCCn2ccnc2)c(Br)c1`, 1.12% (inactive). In the case of `OCC[C@H]1C[C@H](O)[C@@H](O)[C@@]2(CCCCO2)O1` it was -8.14% (inactive). `S=C(NCc1ccccc1Cl)Nc1ccccc1Cl`: the inhibition was 9.29% (inactive). The result for `COc1ccccc1-n1cc(C(=O)c2cc(Cl)ccc2O)cc(C#N)c1=O` reads 7.62% (inactive); that for `CC(=O)OC(C(=O)NC1CCCCC1)c1ccc(C)cc1` (stereo unspecified), -5.04% (inactive); that for `CCCC(C)C(=O)OCC(=O)Nc1ccc(Br)cc1` (stereo unspecified), 10.2% (inactive). The result for `Cc1ccc(NC(=O)CSCc2ccc(F)cc2)cc1` reads 76.7% (inactive); that for `COC(=O)c1ccc(NC(=O)CSCc2ccc(C)cc2)cc1`, 70.8% (inactive); that for `COc1ccc(-n2c(-c3ccc(Cl)cc3)c[n+]3c2CCCCC3)cc1`, -11.5% (inactive). For the molecule `O=C(C1CCC(CNc2c(N3CCOCC3)c(=O)c2=O)CC1)N1CCN(c2ccccc2)CC1` (stereo unspecified), the inhibition is -8.11% (inactive). The result for `COc1ccc(CN2CCc3ccccc3C2)c(OC)c1` reads -5.76% (inactive).

For the molecule `Cc1ccc(S(=O)(=O)N2CCN=C2c2ccccc2)cc1C`, the inhibition was 0.57% (inactive). As for `NC(=O)c1ccc(C(F)(F)F)n(Cc2cccc(Cl)c2)c1=O`, the inhibition is 17.3% (inactive).

As for `O=c1c([N+](=O)[O-])cccn1Cc1cccc(Cl)c1`, the inhibition is -8.12% (inactive). Take `COC(=O)c1cc(Br)c(=O)n(Cc2ccc(C(=O)O)cc2)c1`: the inhibition is -9.26% (inactive). The result for `COC(=O)c1ccc(Cn2cc(C(F)(F)F)ccc2=O)cc1` reads 2.66% (inactive); that for `CC(C)NC(=O)COC(=O)c1ccc(Oc2ccccc2)cc1`, -7% (inactive). The result for `c1ccc(-c2ccc(OCCCNC3CCCC3)cc2)cc1` reads 11.4% (inactive); that for `Cc1ccc2oc3c(c(=O)c2c1)C(c1cccc(Br)c1)N(Cc1ccco1)C3=O` (stereo unspecified), 1.98% (inactive). Take `O=C1c2oc3ccccc3c(=O)c2C(c2cccc(Br)c2)N1Cc1ccco1` (stereo unspecified): the inhibition is 1.43% (inactive). With `CN1CCN(C(=S)c2cn(CCOc3ccccc3)c3ccccc23)CC1`, the inhibition is 13% (inactive). As to `Cc1cc(N/C=C(\C#N)S(=O)(=O)c2ccccc2Cl)nc(C)n1`, the inhibition was -9.07% (inactive). In the case of `CC1=CC(C)(C)N2C(=O)C(=Nc3ccc(O)cc3)c3cccc1c32` it was 3% (inactive); in that of `COc1cc2c3c(c1)C(C)=CC(C)(C)N3C(=O)C2=O`, -3.11% (inactive).

For the molecule `CC(=O)N/C(=C\c1cccc([N+](=O)[O-])c1)C(=O)NC1CCCCC1`, the inhibition is -0.9% (inactive).

For the molecule `CCN(CC)S(=O)(=O)c1ccc(/C=C/C(=O)O)cc1`, the inhibition is -3.16% (inactive). In the case of `CS(=O)(=O)N(Cc1ccccc1)c1ccc(C(=O)NCC2CCCO2)cc1` (stereo unspecified) it was -13.4% (inactive); in that of `CCn1c(/C=C/c2cccc([N+](=O)[O-])c2)nc2ccccc2c1=O`, -7.86% (inactive). The result for `CCn1c(/C=C/c2ccccc2[N+](=O)[O-])nc2ccccc2c1=O` reads 2.98% (inactive). The result for `Cc1ccc(NC(=O)CCNC(=O)c2ccco2)cc1` reads 3.05% (inactive); that for `COc1ccc(NCc2nnc(SCC(=O)NNC(=O)c3ccc(C)cc3)n2C)cc1`, -19.4% (inactive).

With `COc1ccc(N2CCN(c3oc(COc4ccccc4)nc3C#N)CC2)cc1`, the inhibition was -5.04% (inactive). Consider `CCN1CCN(c2oc(COc3ccc(-c4ccccc4)cc3)nc2C#N)CC1`, for which the inhibition was 10.7% (inactive). As for `O=S(=O)(c1ccc2oc(=S)[nH]c2c1)N1CCCCC1`, the inhibition is -5.83% (inactive). In the case of `CCC(C)[C@H](NC(=O)NCc1ccc(S(N)(=O)=O)cc1)C(=O)OC` (stereo partly specified), the inhibition is 6.6% (inactive). Take `Cn1cnc2c1c(=O)n(Cc1ccccc1)c(=O)n2C`: the inhibition is -6.11% (inactive).

For `CN1CCN(c2ncnc3sc(-c4ccccc4)cc23)CC1`, the inhibition was 0.51% (inactive). In the case of `Oc1ccc(N2CCN(c3ncnc4sc(-c5ccccc5)cc34)CC2)cc1` it was 69.8% (inactive). The result for `c1ccc(-c2cc3c(N4CCCC4)ncnc3s2)cc1` reads 2.65% (inactive); that for `c1ccc(-c2cc3c(N4CCN(c5ncccn5)CC4)ncnc3s2)cc1`, -0.33% (inactive). For the molecule `O=C(NCCN1CCOCC1)N1CCOCC1`, the inhibition is -3.24% (inactive).
